The whole screen tested about 3,300 compounds, of which about 1,400 (42%) were called active.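 The calls were made as follows: active = mean inhibition across replicates above the hit cutoff derived for the earlier primary screen (cut at about 22% in these data); inactive = the rest.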 So high a share suggests a set chosen from earlier hits. Only a sample is shown.
target: Protein arginine N-methyltransferase 1 (Homo sapiens) (UniProt Q99873); assay: PRMT1 methyltransferase inhibitors, confirmation, biochemical, fluorescence polarization, triplicate (AID 687036); conditions: recombinant His-PRMT1, activity-based probe fluorescence polarization; at 2.79 µM; stronger effect = higher value
Sequence (Q99873 whole entry, looked up): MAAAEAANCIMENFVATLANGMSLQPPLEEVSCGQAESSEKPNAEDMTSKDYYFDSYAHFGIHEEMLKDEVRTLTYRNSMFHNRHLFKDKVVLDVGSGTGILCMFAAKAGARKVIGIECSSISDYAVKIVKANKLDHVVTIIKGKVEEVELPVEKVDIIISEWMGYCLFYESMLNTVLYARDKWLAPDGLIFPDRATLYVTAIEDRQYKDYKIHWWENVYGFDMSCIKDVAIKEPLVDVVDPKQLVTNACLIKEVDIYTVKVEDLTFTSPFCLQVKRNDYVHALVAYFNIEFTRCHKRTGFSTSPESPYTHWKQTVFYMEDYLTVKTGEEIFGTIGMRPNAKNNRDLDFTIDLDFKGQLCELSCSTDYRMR

SMILES	inhibition
COC(=O)C[n+]1cccc2ccccc21	32.6% (active)
N#CC1(Nc2ccc3c4c(cccc24)CC3)CCCCC1	10.2% (inactive)
C=CS(=O)c1sc(Cl)c(N2CCOCC2)c1[N+](=O)[O-] (centres undefined)	87.1% (active)
Cc1cc2nc3c(=O)[nH]c(=O)nc-3n(C[C@H](O)[C@H](O)[C@H](O)CO)c2cc1C	146% (active)
CC(=NNC(=S)N1CCCCCC1)c1ccccn1	5.21% (inactive)
CC(=O)N1C(=O)/C(=C2\SC(=S)N(NC(=O)c3ccc(O)cc3)C2=O)c2ccccc21	1.92% (inactive)
Cc1cc(C)cc(C(=O)NC2C(=O)N3C(C(=O)O)=C(CSc4nnc(C)s4)CSC23)c1 (centres undefined)	15.9% (inactive)
Cc1ccc(-c2ccc(/C=C(\C#N)C(N)=S)o2)c([N+](=O)[O-])c1	3.06% (inactive)
Oc1ccc2ccc3cccc[n+]3c2c1	155% (active)
COc1ccc(N=C2C=CC(=O)O2)cc1	83.2% (active)
O=C(Oc1ccccc1C(=S)N1CCCCC1)c1cc([N+](=O)[O-])cc([N+](=O)[O-])c1	25.5% (active)
NC(=O)C1(N2CCCCC2)CCN(C2CC(=O)N(Cc3ccc(N4CCCC4=O)cc3)C2=O)CC1 (centres undefined)	2.57% (inactive)
O=C(Nc1ccccc1)c1nnsc1S(=O)(=O)c1ccc(Cl)cc1	79.7% (active)
Cc1ccc(SC(CC(=O)c2ccc(C(C)(C)C)cc2)C(=O)O)cc1 (centres undefined)	80.3% (active)
N#CC1=C(N)Oc2c(sc3ccccc23)C1c1ccco1 (centres undefined)	28.5% (active)
O=C(COC(=O)Cn1cnc2ccccc21)Nc1cccc2c1C(=O)c1ccccc1C2=O	4.11% (inactive)
O=C(O)/C=C/C(=O)NNc1ccc([N+](=O)[O-])cc1	12.7% (inactive)
COc1ccc(NC(=O)CN(C)C(=O)c2cc(-c3ccc(C)o3)nc3ccccc23)cc1	13.6% (inactive)
COc1cccc(NC(=O)COC(=O)/C=C/c2ccco2)c1	10.2% (inactive)
Cc1sc(NC(=O)c2ccc3ncsc3c2)c(C(N)=O)c1C	3.89% (inactive)
Cc1ccc(NC(=O)c2cc(-c3ccc(C)o3)nc3ccccc23)nc1	10.3% (inactive)
COc1ccccc1C(=O)NN1C(=O)C2C3C=CC(O3)C2C1=O (centres undefined)	8.23% (inactive)
COc1cc(C2CC(=O)N3CN(Cc4ccccc4)CSC3=C2C#N)ccc1OCc1ccccc1 (centres undefined)	12.4% (inactive)
S=c1[nH]nc(-c2ccccc2)n1/N=C/c1c[nH]c2ccccc12	12.4% (inactive)

SMILES	inhibition
CC1=C(C)CC2C(=O)N(c3cccc4ccccc34)C(=O)C2C1 (centres undefined)	54.1% (active)
N#Cc1c(N2CCCCC2)nc(N)c2c(N)nc(SCC(=O)O)cc12	56.5% (active)
O=C(CCN1CCc2ccccc2C(O)(c2ccccc2)C1)c1ccc2c(c1)OCCO2 (centres undefined)	38% (active)
O=C(Nc1cccc(F)c1)c1cc(-c2ccco2)nc2ccccc12	3.51% (inactive)
Cc1cc(C)c(S(=O)(=O)NN=C2c3ccccc3[C@H]3Cc4csc[n+]4[C@@H]23)c(C)c1	13.2% (inactive)
COc1ccc(Nc2nc(-c3cccnc3)nc3ccccc23)cn1	11.2% (inactive)
O=C(O)CCn1c(O)c(C=C2N=c3ccccc3=N2)sc1=S	-5.43% (inactive)
c1ccc(Cc2c(-c3ccco3)nc3c4ccccc4ccn23)cc1	9.04% (inactive)
Cc1cccc(NC(=O)c2sc3nc(N4CCOCC4)c4c(c3c2N)CCCC4)c1	10.1% (inactive)
CCN(CC)CCCC(C)n1c2nc(=O)[nH]c(=O)c-2nc2cc(Cl)ccc21 (centres undefined)	153% (active)
Nc1c(C(=O)c2cccs2)sc2nsc(SCCN3CCCCC3)c12	-5.21% (inactive)
Cc1ccccc1-n1c(SCC(=O)Nc2cccc3ccccc23)nc(O)cc1=O	2.26% (inactive)
CN(CCOc1ccccc1)C(=O)c1cc(-c2ccco2)nc2ccccc12	10.7% (inactive)
CC(=O)Nc1cc(-c2ccccc2N(C)C)cn2c(-c3ccc(F)c(Cl)c3)cnc12	1.55% (inactive)
O=C(c1ccc[nH]c1=S)N1CCN(S(=O)(=O)c2ccc(Br)cc2Cl)CC1	11.5% (inactive)
Cc1cc(C(=O)NN=C/C=C/c2ccco2)n[nH]1	0.98% (inactive)
COc1cccc(NC(=O)CSc2nccn(-c3ccc4c(c3)OCCO4)c2=O)c1	26.1% (active)
Cc1c(NC(=O)/C=C/C(=O)O)cccc1[N+](=O)[O-]	4.54% (inactive)
COc1ccccc1NC(=O)/C=C/C(N)=O	55.8% (active)
Cc1cc2c(c(=O)n1Cc1ccco1)C(c1ccccc1)C(C#N)=C(N)O2 (centres undefined)	6.2% (inactive)
COc1cccc2c1C(=O)c1c(O)c3c(c(O)c1C2=O)CC(O)(C(C)=NNC(=O)c1ccc(Cl)c(Cl)c1)CC3OC1CC(N)C(O)C(C)O1 (centres undefined)	159% (active)
Cc1cc(=O)[nH]c(=S)[nH]1	-4.44% (inactive)
COc1ccnc(NC(=S)N2CCN(c3ncc(C(F)(F)F)cc3Cl)CC2)c1	4.89% (inactive)
Cc1cccc(C)c1NC(=O)C(Cl)C(=O)c1ccccc1 (centres undefined)	30% (active)

SMILES	inhibition
Cc1ccc(-c2nn(-c3ccccc3)cc2CN(Cc2ccccc2)C(=O)CCC(=O)O)o1	21.8% (active)
O=c1/c(=C/c2ccc(CNS(=O)(=O)c3ccccc3)o2)sc2n1CCN=2	-3.63% (inactive)
COc1cc(C(=S)NC2CCCCC2)ccc1O	5.36% (inactive)
Cc1ccnc(-n2sc3ccccc3c2=O)n1	89.8% (active)
Cc1nc2ccc(S(=O)(=O)NCC(=O)O)cc2s1	22.9% (active)
Cc1cccc(N2CCN(C(=O)/C=C/c3ccco3)CC2)c1C	7.17% (inactive)
O=C1CC(Sc2ncn[nH]2)C(=O)N1c1ccccc1 (centres undefined)	68.5% (active)
Cc1cccc(NC(=O)CSC(N)=O)c1C	96.6% (active)
CCN(CC)S(=O)(=O)c1cccc(-c2n[nH]c(=S)n2/N=C/c2ccc(C(=O)OC)cc2)c1	65.6% (active)
CN(C)C(=S)N=c1ssc(=S)n1Cc1ccco1	15.6% (inactive)
CN(C)c1ccc(Nc2c3c4c(cccc4n(C)c2=O)C(=O)c2ccccc2-3)cc1	1.6% (inactive)
O=S(=O)(O)c1cc2onnc2c2ccccc12	53.5% (active)
Cc1cc(C)c(/C=C2\C(=O)Nc3ccccc32)[nH]1	77.3% (active)
Cc1sc2nc(SCC(=O)c3ccc(O)c(O)c3)n(Cc3ccco3)c(=O)c2c1C	2.72% (inactive)
OCCN1CCN(C(=S)c2ccc(-c3ccccc3)cc2)CC1	61.8% (active)
N#Cc1ccccc1S(=O)(=O)N1CCN(Cc2c(O)ccc3ccccc23)CC1	33.1% (active)
CC1CCN(C(=S)c2ccc(-c3ccc(Cl)cc3Cl)o2)CC1	4.49% (inactive)
Cc1ccc(Cc2cnc(N)s2)o1	-3.79% (inactive)
COC(=O)c1ccccc1SC1CC(=O)N(c2cccc(C)c2)C1=O (centres undefined)	23.1% (active)
CCC(c1nnnn1Cc1ccco1)N(Cc1cc2cc(OC)ccc2[nH]c1=O)C1CCCCC1 (centres undefined)	18% (inactive)
Cc1nc2sc(C(c3ccco3)N3CCOCC3)c(O)n2n1 (centres undefined)	7.49% (inactive)
COc1ccc(N2C(=O)CC(N3CCC(C(N)=O)CC3)C2=O)cc1 (centres undefined)	9.59% (inactive)
S=c1ccc2ccccc2[nH]1	10.8% (inactive)
O=c1ccc2c(-c3ccccc3S(=O)(=O)O)c3ccc(O)c(O)c3oc-2c1O	66.2% (active)

SMILES	inhibition
Cc1cc(NC(=O)C(C)SCC(=O)Nc2cccc(S(=O)(=O)N3CCCCCC3)c2)no1 (centres undefined)	-0.11% (inactive)
COCCNC(=S)Nc1cc(S(=O)(=O)N2CCOCC2)ccc1N1CCCCC1	4.34% (inactive)
COc1ccc(N/N=C2/CCCCC2=O)cc1	0.52% (inactive)
NS(=O)(=O)c1ccc(NC(=O)COC(=O)c2c3c(nc4ccccc24)/C(=C\c2ccc4c(c2)OCO4)CCC3)cc1	0.89% (inactive)
O=C(O)c1ccc(/C=C2\SC(=S)N(NC(=O)c3ccc(Br)cc3)C2=O)cc1	2.94% (inactive)
O=S(=O)(c1ccc(Sc2nnc3ccccn23)nc1)N1CCOCC1	-3.1% (inactive)
CCOC(=O)c1cc2n(c1N)-c1ccccc1C2=O	116% (active)
Cc1ccccc1CN1C[C@@H]2C[C@@H](c3cn(C)nc3-c3ccccc3)N3CCC[C@@]23C1=O	5.9% (inactive)
CO/N=C(\C(=O)N[C@@H]1C(=O)N2C(C(=O)O)=C(COC(C)=O)CS[C@H]12)c1csc(N)n1 (stereo in doubt)	11.4% (inactive)
CCOC(=O)N1CCN(C(c2cccnc2)c2ccc3cccnc3c2O)CC1 (centres undefined)	82.2% (active)
CCc1n[nH]c(=S)n1/N=C/c1c[nH]c2ccc(Br)cc12	18% (inactive)
Cc1ccc(NC(=O)Cn2sc3ccccc3c2=O)cc1	82.3% (active)
Cc1cccc(NC(=O)c2nc(S(=O)(=O)Cc3ccccc3)ncc2Cl)c1	16.1% (inactive)
COC(=O)/C=C\C(=O)Nc1cccc([N+](=O)[O-])c1	87.6% (active)
COc1cc(C(=S)NCc2ccccc2)cc(Br)c1O	19.8% (inactive)
COc1ccc(C2CC(c3cccs3)=Nc3ccccc3S2)cc1OC (centres undefined)	48.6% (active)
FC(F)(F)c1nc2ccccc2nc1N/N=C/c1ccc(Cl)cc1	-0.64% (inactive)
CCCCOC(=O)CNc1nnc(SCC(=O)OCC)[nH]c1=O	72.3% (active)
c1ccc(CN2CCC(N=C3NN=C(c4ccc5c(c4)OCCO5)CS3)CC2)cc1	27.8% (active)
CC(NC(=O)CSc1nc2c(cc1C#N)CN(C)CC2)c1ccccc1 (centres undefined)	6.37% (inactive)
COc1ccc(-c2cc3c(c4c2ccn4C)C2CCC3C2)cn1 (centres undefined)	-5.46% (inactive)
CN(C)C(=O)N=NC(=O)N(C)C	15.4% (inactive)

Source: PubChem BioAssay AID687036 (The Scripps Research Institute Molecular Screening Center, 2013)
